What is called inhibition is the change of the read-out against control, counted positive when it falls.

The campaign covered roughly 320,000 compounds. About 1,300 (0.41%) were called active. About 3% were inconclusive and are not listed. The rule behind the calls is not given here. A selection follows. Potency and affinity values are given separately.

The assay is described as follows: growth inhibition of non-replicating M. tuberculosis (AID 488890).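 Note: plate controls were DMSO cells for no effect and high antibiotic wells for full effect.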 To be noted: Mycobacterium tuberculosis non-replicating, at 25 µM, stronger effect = higher value.
Turning to `CCSc1ncc(/C=N/Nc2ccc(F)cc2)n1C`, the inhibition stood at 60.8%.

Turning to `CCSc1ncc(/C=N/Nc2ccccc2)n1C`, the inhibition worked out at 53.4%. In the case of `COc1cc(CC(NC(C)=O)C(=O)NC2CCN(c3c4c(nc5ncnn35)CCC4)CC2)cc(OC)c1` (stereo unspecified), the inhibition was -7.76%.

In the case of `COc1ccc(/C=N/NC(=O)c2snnc2C)c(OC)c1OC`, the inhibition was 4.13%. On to `O=C(N/N=C/c1ccccc1O)c1ccncc1`, for which the inhibition amounted to 67.2%. As to `Cc1nnsc1C(=O)N/N=C/c1ccccc1`, the inhibition was -14.8%. In the case of `CCOc1ccc2ccccc2c1/C=N\NC(=O)c1ccc([N+](=O)[O-])cc1` it was 8.86%; in that of `O=C(N/N=C/c1ccccc1C(=O)O)c1ccncc1`, 47.8%.

Turning to `O=C(N/N=C/c1cccc2ccccc12)c1cccnc1`, the inhibition came out at 77.8%. On to `CCOc1ccc2ccccc2c1/C=N/NC(=O)c1ccc(C)nc1`, for which the inhibition worked out at 6.31%.

As for `Cc1ccc(C(=O)N/N=C/c2c(O)ccc3ccccc23)cn1`, the inhibition was -8.14%. Regarding `Cc1ccc(NC(=O)[C@H](C)NC(=O)C2CCN(C(=O)[C@@H](NC(=O)OC(C)(C)C)C(C)C)CC2)cc1`, the inhibition is -5.73%. In the case of `CC(C)[C@H](NC(=O)c1ccco1)C(=O)OCC(=O)NC12CC3CC(CC(C3)C1)C2`, the inhibition is 16.5%.

On to `O=C(Nc1cccc(-n2cnnn2)c1)c1cnccc1Cl`, for which the inhibition was -2.47%. In the case of `O=C(NCc1ccccc1)c1ccc(CN2CCC(Cc3ccccc3)CC2)cc1` it was 63.1%. The figure for `CCCc1ccc2oc(C(=O)N3CCC(N4CCCC(O)C4)CC3)c(C)c2c1` (stereo unspecified) is 9.91%.

On to `O=C(NC1=NCCS1)c1cc(-c2ccccc2)nn1-c1ccccc1`, for which the inhibition came to 12.3%. Turning to `CCOc1ccccc1C(=O)N/N=C/c1cccc2cccnc12`, the inhibition was determined as 78.1%. In the case of `O=C(N/N=C/c1ccnc2ccccc12)c1ccccc1O`, the inhibition came out at 24.1%.

On to `O=C(O)c1ccc(N/N=C/c2cccc3cccnc23)cc1`, for which the inhibition was -19.9%. Turning to `Cc1cccc2cc(/C=N/NC(=O)c3ccccc3O)c(Cl)nc12`, the inhibition is -1.47%.

In the case of `O=C(COc1cccc2cccnc12)N/N=C/c1ccccc1O`, the inhibition worked out at 21.3%. Turning to `CCOc1ccc(C(=O)Nc2cccc3cccnc23)cc1`, the inhibition was 39%. As to `COc1cccc(/C=N/NC(=O)COc2cccc3cccnc23)c1O`, the inhibition is 22.2%.

Take `COc1ccc(C(=O)N/N=C/c2cccnc2)cc1`: the inhibition was -12.5%.

In the case of `O=C(c1ccccc1)N1CCN(C(=S)NCc2ccco2)CC1`, the inhibition is -12.8%. Turning to `Cc1cc(/C=N/O)c(C)n1-c1cccc(Cl)c1`, the inhibition came out at 5.04%. On to `Nc1c(C(=O)Nc2ccc3c(c2)OCCO3)nnn1Cc1cccc(Br)c1`, for which the inhibition was determined as 1.42%.

Turning to `CCOc1ccc(N=C2NC(=O)C(CC(=O)Nc3ccc(OC)cc3)S2)cc1` (stereo unspecified), the inhibition was found to be 23%.

`N#Cc1ccc(C23CC4(C2)[C@H](CN(Cc2ccc(-c5ccccc5)cc2)[C@@H]4c2ccccc2)C3c2ccccc2)cc1` (stereo partly specified): the inhibition turned out to be 34.9%. Consider `CCN(CC)C(=O)CSc1nc(OC)cc(=O)[nH]1`, for which the inhibition was -3.35%. In the case of `COC(=O)C1=C(C(=O)OC)[C@@H]2N(Cc3ccccc3)c3ccccc3[C@@]23C[C@@H](CO)N(C(=O)NC2CCCC2)C3=N1` it was 39.9%; in that of `Cc1ccc(S(=O)(=O)N2CCC(=O)N(CCOC(=O)NCc3ccccc3)CC2)cc1`, 16.1%; in that of `O=C(O)c1ccc(N2CC3CC(C2)c2cccc(=O)n2C3)c(NC(=S)Nc2ccc(Br)cc2)c1` (stereo unspecified), 41.1%. The figure for `O=[N+]([O-])c1ccc(Nc2cccc(F)c2)nc1` is 16.5%. The figure for `CC1=NN(C(=O)c2cccnc2)C(O)(C(F)(F)F)C1` (stereo unspecified) is -26.1%; for `CC1=NN(C(=O)c2nn(C)cc2Br)C(O)(C(F)(F)F)C1` (stereo unspecified) it is 8.53%; for `COc1ccc(CC(=O)N2N=C(C)CC2(O)C(F)(F)F)cc1` (stereo unspecified) it is 72.4%. In the case of `CC1=NN(C(=O)CCc2ccc3c(c2)OCO3)C(O)(C(F)(F)F)C1` (stereo unspecified), the inhibition is -15.8%.

With `CC1=NN(C(=O)c2ccc(Cn3nc(C)cc3C)o2)C(O)(C(F)(F)F)C1` (stereo unspecified), the inhibition was determined as 24.9%.

For `O=C(c1ccco1)N1N=C(c2ccncc2)CC1(O)C(F)(F)F` (stereo unspecified), the inhibition was -9.67%. As to `CC1=NN(C(=O)CCc2ccccc2O)C(O)(C(F)(F)F)C1` (stereo unspecified), the inhibition stood at 74.8%.

With `COc1ccc(OCC(=O)N2N=C(C)CC2(O)C(F)(F)F)cc1` (stereo unspecified), the inhibition worked out at 75.8%. The figure for `COC(=O)c1ccccc1NC(=O)COC(=O)/C=C/c1cccs1` is 18.2%; for `CC(C)c1ccc(C(O)Cc2nc3ccccc3n2C)cc1` (stereo unspecified) it is 41.1%.

`OCCCc1nc2n(n1)C(c1cccs1)C=C(c1ccccc1)N2` (stereo unspecified): the inhibition stood at 0.31%. The figure for `CCOC(=O)c1cc([N+](=O)[O-])sc1N` is 5.99%; for `CCn1c(C(=O)O)c(CC(=O)NC2CCCCCC2)c2ccccc21` it is 24.3%.

For `O=C(CSc1ncccn1)NC1CCCc2ccccc21` (stereo unspecified), the inhibition was -8.14%. In the case of `CC1=NN(C(=O)c2cccc(Cn3nc(C)c([N+](=O)[O-])c3C)c2)C(O)(C(F)(F)F)C1` (stereo unspecified) it was 76.4%; in that of `CC1=NN(C(=O)c2ccc(Cn3ccc([N+](=O)[O-])n3)cc2)C(O)(C(F)(F)F)C1` (stereo unspecified), 75.5%; in that of `COc1ccc(CC(=O)N2N=C(C)CC2(O)C(F)(F)F)cc1OC` (stereo unspecified), 45.4%. On to `CC1=NN(C(=O)Cn2nc([N+](=O)[O-])cc2C)C(O)(C(F)(F)F)C1` (stereo unspecified), for which the inhibition is 32.3%.

On to `CNC(=S)NNS(=O)(=O)c1ccc(OC)cc1OC`, for which the inhibition is -11%.

Turning to `COc1cccc(N2CCN(CC(=O)Nc3nnc(-c4ccccc4)s3)CC2)c1`, the inhibition turned out to be 29.2%. For `O=C(CN1CCN(c2ccccc2)CC1)Nc1nccs1`, the inhibition is 5.49%. The figure for `C=CCn1c(=S)[nH]c2cc(C(=O)Nc3ccc(OC)c(OC)c3)ccc2c1=O` is -8.59%; for `COc1cccc2cc(C(=O)NCCc3c[nH]c4ccccc34)c(=O)oc12` it is 61%; for `O=C(NCCc1ccc(F)cc1)c1cc2ccccc2oc1=O` it is 47.5%. The figure for `COC(=O)C1=CN(Cc2ccc(OC)cc2)C=C(C(=O)OC)C1c1cc(OC)c(OC)c(OC)c1` is 8.79%; for `CCCCn1c(=O)c(C(=O)Nc2ccccn2)c(O)c2ccccc21` it is 27.8%. In the case of `CCCCCn1c(=O)c(C(=O)Nc2ccccn2)c(O)c2ccccc21` it was 68.9%. Regarding `CCCCn1c(=O)c(C(=O)Nc2ccc(C)cn2)c(O)c2ccccc21`, the inhibition was 0.62%. In the case of `CCCCCn1c(=O)c(C(=O)Nc2cc(C)ccn2)c(O)c2ccccc21` it was 17.3%; in that of `COc1cccc(NC(=O)c2ccnc(N3CCC(C(=O)NCc4ccccc4OC)CC3)c2)c1`, -4.35%. In the case of `CC(C)(C)C(=O)Nc1c2c(nn1-c1ccccc1)CSC2`, the inhibition was 35%.

In the case of `COc1ccc(OCC(=O)NNC(=O)c2cccnc2)cc1`, the inhibition was 3.8%. The figure for `COc1cccc(N2CCN(C(=S)Nc3ccc(F)cc3)CC2)c1` is -4.62%.

For `c1ccc(OCCn2c(-c3ccco3)nc3ccccc32)cc1`, the inhibition is 74.4%. Take `c1coc(Cn2c(-c3ccco3)nc3ccccc32)c1`: the inhibition was found to be 6.77%. For the molecule `C=CCSc1nnc2c(n1)OC(C)=Nc1ccc(Br)cc1-2`, the inhibition worked out at 5.66%. In the case of `Cc1cc(NC(=O)COC(=O)c2ccccc2S(=O)(=O)N(C)c2ccccc2)no1` it was 9.17%; in that of `Cc1ccc(C)c(-c2nnc(NC(=O)Cc3ccccc3)o2)c1`, -18%; in that of `O=C(Nc1nnc(-c2ccncc2)o1)c1ccccc1F`, 21.3%. In the case of `O=C(COc1ccccc1)Nc1nnc(-c2ccco2)o1` it was 19.2%; in that of `O=C(COC(=O)Cc1ccccc1)Nc1nnc(-c2ccccc2)o1`, 10.8%; in that of `CC1(C(=O)OCC(=O)Nc2ccccc2)CC1(Cl)Cl` (stereo unspecified), 48.2%. For the molecule `O=C(Nc1ccc2c(c1)CCC2)c1c(F)cccc1Cl`, the inhibition was 1.55%.

Turning to `O=C(CCOc1ccccc1)Nc1nnc(-c2ccc3c(c2)OCCO3)o1`, the inhibition is -7.7%. `CS(=O)(=O)c1ccccc1-c1nnc(NC(=O)COc2ccc(Cl)cc2)o1`: the inhibition stood at 21.8%. As to `COc1ccccc1NC(=O)COC(=O)CCc1ccc(S(=O)(=O)N2CCOCC2)cc1`, the inhibition amounted to 5.51%. The figure for `CCCCN1CC(COc2ccccc2)OC1=O` (stereo unspecified) is 72.5%; for `COc1ccc(Nc2oc(COc3cccc(C)c3)nc2C#N)cc1` it is 13.3%; for `CCN(CC)S(=O)(=O)c1ccc(N2CCCC2)c(NC(=O)c2c(-c3ccccc3)noc2C)c1` it is 13.9%. As for `Cc1cccc(C(=O)NCC(=O)OCC(=O)NC2CCCCC2)c1`, the inhibition was -3.75%.

Regarding `O=C(NCc1ccncc1)C(=O)NCC1OCCN1S(=O)(=O)c1cc(F)ccc1F` (stereo unspecified), the inhibition came out at 3.82%.

For the molecule `Cc1cccc2c(=O)c(C(=O)NCCCN3CCOCC3)c[nH]c12`, the inhibition was 4.67%. The figure for `Cc1nnc(SCCn2c(N3CCCCC3)nc3c2c(=O)n(C)c(=O)n3C)s1` is 7.29%; for `Cc1cnc(NC(=O)c2ccc3c(c2)OCCO3)s1` it is 12.1%; for `O=C(Nc1ccc([N+](=O)[O-])cn1)c1ccc2c(c1)OCO2` it is -8.57%. Turning to `Cc1ccc(C2(c3noc(CN4CCC(C(=O)N5CCOCC5)CC4)n3)CCCC2)cc1`, the inhibition amounted to 14.3%. As to `COC(=O)c1oc2ccc(Br)cc2c1NC(=O)CCCN1C(=O)c2ccccc2C1=O`, the inhibition is -12.2%.

In the case of `CC(=O)Oc1ccc(C(=O)Nc2cccc(C(=O)NC(C)(C)C)c2)cc1`, the inhibition was 7.66%. For the molecule `O=C(COc1ccc2c(-c3ccccc3)cc(=O)oc2c1)NCc1ccccn1`, the inhibition came out at 7.24%.

`Cc1nn(-c2ccccc2)c(C)c1CN`: the inhibition came out at 6.26%. In the case of `CCOc1ccc(C(=O)Oc2ccc(NC(C)=O)cc2)cc1`, the inhibition worked out at 24.7%.

For `CC(=O)Nc1ccc(OC(=O)c2ccc(Cl)cc2)cc1`, the inhibition is 52.1%. In the case of `Cc1ccc(N2CC(C(=O)Nc3nnc(SCCC4OCCO4)s3)CC2=O)cc1C` (stereo unspecified) it was 27.4%; in that of `CCN(CC(=O)NCc1ccc(F)cc1)C(=O)COc1ccc(C)c(C)c1`, 28.3%; in that of `COc1ccc(C(=O)O)cc1S(=O)(=O)NC(C)C`, -0.91%.

Regarding `Oc1ccc(Br)cc1-c1cc(-c2ccc(Cl)cc2)n[nH]1`, the inhibition worked out at 13.8%. The figure for `Oc1ccc(Br)cc1-c1cc(-c2ccccc2)n[nH]1` is -5.74%. The figure for `C1=C(CCNCc2ccccc2)CCCC1` is -4.9%. The figure for `Cc1cc(C(=O)N/N=C/c2ccc[nH]2)no1` is 64.3%; for `O=C(NNC(=O)C1CC1c1ccccc1)c1ccccc1[N+](=O)[O-]` (stereo unspecified) it is -10.3%. `O=C(NNc1ccc([N+](=O)[O-])cc1)c1ccco1`: the inhibition turned out to be 69.6%. In the case of `NS(=O)(=O)c1ccc(NNC(=O)c2ccccc2C(=O)O)cc1` it was -12.1%. The figure for `O=C(O)c1ccccc1C(=O)NNc1ccc(Cl)cc1Cl` is 10.7%; for `Cc1cc(C(=O)N/N=C/c2cccs2)no1` it is 33.9%. In the case of `O=C(NC(NNc1ccc([N+](=O)[O-])cc1)(C(F)(F)F)C(F)(F)F)c1ccccc1Cl` it was 6.68%; in that of `O=C(NNC(=O)C1CC1c1ccccc1)c1cccc([N+](=O)[O-])c1` (stereo unspecified), 3.57%.

These data come from PubChem BioAssay AID488890 (Southern Research Specialized Biocontainment Screening …, 2010).
